# A selection: hits, their analogues and other compounds. The true share with any hit is near 3.5%.
# PG9 binder – binds the HIV-1 gp120 antibody PG9; TR-FRET gp120-PG9 antibody binding; inhibition, % at 6.7 µM; 360,000 compounds, 0.43% hits; in the data active = inhibition above about 8.5%
# MBD2 inh – inhibitors of human MBD2 binding to methylated oligonucleotide; AID 686964; Q9UBB5; inhibition, % at 4.4 µM; 370,000 compounds, 0.31% hits; TR-FRET; in the data active = inhibition above about 13%
# UHRF1 MBD2 ctr – blocks human UHRF1 binding to methylated DNA. AID 687016. Q96T88. UHRF1 binding to methylated oligo, TR-FRET. inhibition, % at 4.4 µM. 370,000 compounds, 0.75% hits; in the data active = inhibition above about 21%;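 also: UHRF1 SRA domain binding a hemimethylated CpG hairpin DNA probe; 0% = median of test compound wells and 100% = reference inhibitor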
# LEDGF integ inh – blocks HIV-1 LEDGF/p75-dependent DNA integration. TR-FRET IN-LEDGF/p75 DNA integration, Eu/Cy5. inhibition, % at 3.7 µM. 370,000 compounds, 0.64% hits. AID 743269;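 active = inhibition above the screen-wide mean plus 3 SD, cut at about 13% in these data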;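 also: signal is the Cy5 over europium emission ratio at 671 and 618 nm; 0% = plate median of compound wells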
# DNMT1 inh – DNMT1 (human) enzyme inhibition. P26358. DNMT1 molecular beacon, Hinp1I cleavage, fluorescence. inhibition (reported as % activation of signal), % at 10 µM. 360,000 compounds, 0.83% hits. AID 588458; in the data active = inhibition above about 50%
# rCAG binder – r(CAG) repeat RNA binding; TO-PRO-1 dye displacement fluorescence; AID 651821; 370,000 compounds, 1.3% hits; inhibition, % at 3 µM;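 active = inhibition above the plate cutoff, the mean of all test compounds on that plate plus 3 SD, cut at about 35% in these data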;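 also: 0% = DMSO alone and 100% = 100 µM mitoxantrone as full dye displacement; higher means more dye released from RNA so lower well fluorescence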
# rCAG binder conf – r(CAG) RNA repeat binding, confirmation; shares compounds with rCAG binder; 4,300 compounds, 70% hits; TO-PRO-1 dye displacement fluorescence; inhibition, % at 3 µM;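 active = inhibition above a per-plate cutoff, the mean inhibition of sample wells plus 3 SD, cut at about 35% in these data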;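 also: loss of TO-PRO-1 fluorescence as compound displaces dye from 1x1 AA loop RNA; 0% = DMSO only wells and 100% = 100 µM mitoxantrone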
# dCAG dye counter – DNA CAG dye complex inhibition counter-screen. 4,300 compounds, 94% hits. d(CAG) DNA oligo TO-PRO-1 dye displacement, fluorescence. inhibition, % at 3 µM. shares compounds with rCAG binder. AID 652068;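 active = inhibition above its plate's cutoff, the mean test-well inhibition plus 3 SD, cut at about 4.8% in these data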;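 also: 0% = DNA dye mix with DMSO and 100% = 100 µM mitoxantrone; hits displace the dye from DNA and so lower well fluorescence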
# DNA CAG DR – disrupts DNA CAG TO-PRO-1 complex in dose response; shares compounds with rCAG binder; DNA CAG/GTC duplex TO-PRO-1 dye displacement fluorescence; IC50, µM; 250 compounds, 20% hits; AID 686960; in the data active = IC50 below about 10 µM
# UHRF1 ctr MBD2 – counter-screen for MBD2 inhibitors: human UHRF1 methylated DNA binding inhibitors; shares compounds with MBD2 inh; UHRF1 binding to methylated oligonucleotide, TR-FRET; inhibition, % at 4.4 µM; 1,000 compounds, 25% hits; in the data active = inhibition above about 21%;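 also: UHRF1 SRA domain binding a labeled hemimethylated CpG hairpin DNA; 0% = vehicle only and 100% = reference inhibitor with vehicle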
# MBD2 DBD conf – MBD2-DBD methyl-DNA binding inhibition, TR-FRET confirmation; 1,000 compounds, 26% hits; shares compounds with MBD2 inh; TR-FRET MBD2-DBD binding to methylated oligonucleotide; inhibition, % at 4.4 µM
# IN multimer act – counter-screen for LEDGF/p75 integration inhibitors: HIV-1 integrase multimerization activators | shares compounds with LEDGF integ inh | TR-FRET HIV-1 integrase multimerization, biochemical | activation, % at 7.7 µM | 2,000 compounds, 17% hits; in the data active = activation above about 8.9%
# TRFRET interf – optically interferes with TR-FRET readout in LEDGF counter-screen; shares compounds with LEDGF integ inh; TR-FRET optical interference counterscreen, HIV-1 IN multimerization; inhibition, % at 7.7 µM; 2,000 tested, under 10 active; AID 1053135;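 active = inhibition above the mean over all tested compounds plus 3 SD, which no compound reached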;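 also: 0% = integrase with antibodies and DMSO and 100% = antibodies without integrase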
# LEDGF integ conf – confirmation of HIV-1 LEDGF/p75-dependent integration inhibitors; inhibition, % at 3.7 µM; AID 1053136; shares compounds with LEDGF integ inh; TR-FRET LEDGF/p75-dependent HIV-1 integration, biochemical; 2,000 compounds, 36% hits
# Starred values were filed as active, the others as inactive; i = inactive; · = no result shown. Rule as the data show it, unless noted: active = inhibition above about 14%; inactive = the rest.
SMILES,PG9 binder,MBD2 inh,UHRF1 MBD2 ctr,LEDGF integ inh,DNMT1 inh,rCAG binder,rCAG binder conf,dCAG dye counter,UHRF1 ctr MBD2,MBD2 DBD conf,IN multimer act,TRFRET interf,LEDGF integ conf,others
CC(NC(=O)CN1C(=O)NC2(CCCCC2)C1=O)c1ccc(S(N)(=O)=O)cc1 (configuration not stated),0.3,-0.7,3.0,-2.1,-8.5,-1.2,·,·,·,·,·,·,·,
NS(=O)(=O)c1ccc2c(c1)C1C=CCC1C(C1CC=CCC1)N2 (configuration not stated),0.8,4.8,1.7,21.4*,-34.4,61.7*,26.2,13.9*,·,·,1.6,-8.2,3.5,
O=C(NN1C(=O)/C(=C/C=C/c2ccco2)SC1=S)c1ccccc1O,-2.8,56.4*,95.0*,81.3*,91.2*,94.5*,92.6*,76.9*,66.3*,29.6*,72.8*,-259.2,79.7*,
O=C(CSc1nnc(-c2ccc(Cl)cc2)n1Cc1ccco1)Nc1ccc(S(=O)(=O)Nc2nccs2)cc1,·,-2.0,1.7,19.1*,·,76.9*,68.6*,32.0*,·,·,5.8,-20.8,5.2,
O=C(COC(=O)c1c2c(nc3ccccc13)/C(=C/c1ccco1)CC2)NC1CCCC1,1.0,14.3*,45.0*,39.4*,86.4*,67.7*,60.0*,34.0*,43.3*,31.9*,·,·,·,
CC(C)CNC(=O)C1(C)CCCCCN1C(=O)c1cc2ccccc2s1 (configuration not stated),3.0,4.4,4.0,5.2,-2.1,-1.8,·,·,·,·,·,·,·,
Cc1ccc2c(nc3s/c(=C\c4ccc(-c5ccccc5C(=O)O)o4)c(=O)n32)c1C,-1.4,14.8*,34.3*,10.6,62.9*,53.5*,89.4*,75.5*,14.9,5.1,·,·,·,
Cc1nc(-c2ccccc2)sc1-c1ccn[nH]1,-0.1,-1.2,2.6,3.0,-6.1,-4.6,·,·,·,·,·,·,·,
CN(C)[C@H]1CCN(c2cccc3c2S(=O)(=O)N2CC[C@@H](C2)O3)C1,·,-4.8,0.1,5.0,·,1.1,·,·,·,·,·,·,·,
CCCCn1c(-c2ccc(OC(F)F)cc2)nc2c1c(=O)[nH]c(=O)n2CC(C)C,-1.8,4.7,-2.3,-2.1,-3.4,-2.1,·,·,·,·,·,·,·,
O=C1NC(=S)S/C1=C\C=C\c1ccc([N+](=O)[O-])o1,-4.6,74.2*,94.5*,81.4*,91.1*,67.1*,70.0*,35.6*,90.4*,47.4*,·,·,·,
CC1=C(C)CC(C(=O)Nc2nc(-c3ccc(C)cc3C)c(C)s2)C(C(=O)O)C1 (configuration not stated),0.4,-3.8,-1.2,24.7*,10.9,54.2*,55.5*,23.4*,·,·,5.4,-27.3,-0.3,DNA CAG DR=>29.9
O=C(O)c1ccc(N/N=C/C2=C(N3CCOCC3)C(=C\c3ccccc3)/CC2)cc1,-2.5,18.9*,50.7*,54.3*,-2.3,72.0*,74.8*,35.9*,2.1,5.8,2.2,-7.8,16.6*,
O=c1[nH]c(=S)[nH]c2c1C(c1ccc(Br)cc1)c1c([nH]c(=S)[nH]c1=O)O2,-1.4,104.7*,107.3*,82.9*,67.4*,86.7*,83.7*,47.5*,104.4*,88.4*,·,·,·,
CCN1C(=O)[C@H]2[C@@H](c3ccc(OC)cc3)N[C@]3(CCCN(Cc4ccc(C)cc4)C3=O)[C@H]2C1=O,-3.1,-2.9,1.8,-1.5,4.8,0.2,·,·,·,·,·,·,·,
